Shown are actives, neighbours in structure and some others; about 3.9% of the full set was active somewhere.
SARS 3CLpro inh – SARS-CoV 3CLpro protease inhibitors, primary screen, biochemical, quenched FRET. recombinant SARS-CoV 3CLpro, quenched FRET peptide cleavage. inhibition, % at 6 µM. 290,000 tested, 0.14% active. AID 1706, 2009; in the data active = inhibition above about 12%
BH1578 lux ind – inducers of Vibrio cholerae quorum light production without autoinducers, primary screen, BH1578 luxS cqsA deficient, single point | V. cholerae BH1578 lux reporter, luminescence, 6 h | activation, % at 18.7 µM | 350,000 tested, 0.16% active; in the data active = activation mostly above about 9.7%, no sharp cut-off
Mtb FBA inh – Mtb FBA enzyme inhibitors, primary screen, biochemical, fluorescence, strain H37Rv; AID 588726, 2011; inhibition, % at 1 µM; 360,000 tested, 2.3% active; Fructose-bisphosphate aldolase (Mycobacterium tuberculosis (strain ATCC 25618 / H37Rv)), …; purified M. tuberculosis FBA, fluorescence read-out;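 note: 0% = vehicle and 100% = reference inhibitor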
Target sequence (P9WQA3 whole entry, looked up): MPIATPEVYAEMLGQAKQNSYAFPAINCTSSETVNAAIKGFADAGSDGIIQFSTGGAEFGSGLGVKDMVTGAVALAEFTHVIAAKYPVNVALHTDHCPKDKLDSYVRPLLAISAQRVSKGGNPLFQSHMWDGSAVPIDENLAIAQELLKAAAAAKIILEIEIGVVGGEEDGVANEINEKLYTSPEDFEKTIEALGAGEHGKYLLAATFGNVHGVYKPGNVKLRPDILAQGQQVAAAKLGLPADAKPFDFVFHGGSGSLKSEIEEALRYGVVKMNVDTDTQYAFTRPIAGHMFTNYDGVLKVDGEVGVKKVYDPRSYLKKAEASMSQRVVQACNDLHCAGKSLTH
GDH-TPI counter-1 – GDH-TPI coupling enzyme inhibitors, primary screen, artefact control for M. tuberculosis FBA inhibitor project, biochemical, absorbance, full deck; inhibition, % at 4.8 µM; AID 588335, 2011; GDH-TPI coupled enzyme counterscreen, NADH absorbance; 360,000 tested, 1.2% active; in the data active = inhibition above about 30%;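 note: 0% = DMSO wells and 100% = wells lacking the enzyme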
PrPC surface inh – inhibitors of human cell surface prion protein PrPC, primary screen, cell-based, TR-FRET; Major prion protein (Homo sapiens), P04156; AID 720596, 2013; inhibition, % at 13.8 µM; TR-FRET read-out; 370,000 tested, 0.43% active; in the data active = inhibition above about 24%; note: 0% = median of the test wells and 100% = reference compound wells
Mtb FBA confirm – M. tuberculosis aldolase blockers, biochemical, fluorescence, strain H37Rv, confirmation | shares compounds with Mtb FBA inh | inhibition, % at 1 µM | 5,600 tested, 78% active | purified M. tuberculosis FBA, fluorescence read-out;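 note: 0% = vehicle wells and 100% = reference inhibitor wells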
GDH-TPI counter-2 – GDH-TPI coupling enzyme inhibitors, artefact control for M. tuberculosis FBA inhibitor project, biochemical, fluorescence, high throughput | inhibition, % at 1 µM | GDH-TPI coupled enzyme counterscreen | shares compounds with Mtb FBA inh | AID 652141, 2013 | 5,600 tested, 81% active; in the data active = inhibition above about 10%
* = called active by the depositor; i = inactive; x = no result shown; + = active, no number; ! = a repeat was not active. Cut-off read from the data, not from the text of the source, unless noted: active = inhibition above about 27%; inactive = the rest.

SMILES | SARS 3CLpro inh | BH1578 lux ind | Mtb FBA inh | GDH-TPI counter-1 | PrPC surface inh | Mtb FBA confirm | GDH-TPI counter-2
CC(C)Cc1ccc(-c2cc3nc(NCCOc4ccccc4)ccn3n2)cc1 | x | 0 | 9 | 7 | 6 | x | x
CCN(CC)CCN(Cc1cc2cc3c(cc2[nH]c1=O)OCO3)C(=S)NCCCOC | 3 | -1 | 39* | 27 | -1 | 97* | 81*
CCOc1c2ccc(C(=O)NCc3cc(C(F)(F)F)cc(C(F)(F)F)c3)cc2nn1CCOC | 3 | -5 | 43* | 5 | 4 | 105* | 64*
CCOCCCNC(=O)c1cc2c(=O)n3cccc(C)c3nc2n1C | x | 0 | 15 | 14 | -7 | x | x
CCn1c(-c2ccco2)nc2ccccc21 | 1 | i | 16 | -10 | 4 | x | x
O=C(CNC1CCCCC1)Nc1cc(S(=O)(=O)N2CCOCC2)ccc1Cl | 2 | i | 106* | 3 | 5 | + | +
COc1ccc(Br)cc1CN(C)CC(O)COc1ccc(Br)cc1 (centres undefined) | 3 | 0 | 53* | 16 | -4 | 67* | 54*
COc1cc(-c2cc(=O)c3ccc(O)cc3o2)cc(OC)c1OC | x | 0 | 9 | 14 | -6 | x | x
Cc1ccc2nc(-c3ccc4c(c3)OCCO4)cn2c1 | 3 | i | 62* | 13 | 13 | 195* | 141*
COC(=O)c1ccc(-c2ccc(/C=N/NC(=O)CC3(C)OCCCO3)o2)cc1 | 0 | 0 | 34* | 23 | 2 | + | 177*
Cn1c(=O)c2cc(NC(=S)NC3CCCCC3)ccc2n1-c1ccccc1 | x | i | 42* | 1 | 14 | 76* | 81*
COc1cc(/C=N/NC(=O)c2ccncc2)ccc1O | -4 | 0 | -1 | 23 | -9 | x | x
O=C(O)C1CSC(c2ccc3c(c2)OCO3)N1 (centres undefined) | -2 | i | 42* | 0 | 4 | -6 | -4
CCC1CN(C(=O)NCc2cccc(OC)c2)c2cc(Cl)ccc2O1 (centres undefined) | 5 | i | -2 | 3 | 12 | x | x
CN(C)c1oc(-c2ccc(OCc3ccccc3)cc2)nc1C#N | -4 | -12 | 109* | 26 | -1 | -6 | -5
COC(=O)c1ccc(S(=O)(=O)N2CCC(NC(=O)Cc3cccc(C)c3)CC2)cc1 | x | x | x | x | 5 | x | x
Cc1cccn2c(=O)c3cc(C(=O)NCCCN4CCCC4=O)n(C)c3nc12 | 3 | i | 108* | 25 | -16 | 1 | -6
COc1cc(OC)cc(C(=O)N[C@H](C(=O)Nc2nc(-c3ccc(OC)c(OC)c3)cs2)C(C)C)c1 | 3 | i | -2 | -4 | 19 | x | x
S=c1[nH]nc(-c2ccncc2)n1/N=C/C=C/c1ccco1 | 0 | x | -2 | 25 | -9 | x | x
CCC(=O)Nc1ccc2c(c1)nc1n2CCN(C2CCCCC2)C1 | 5 | 1 | 62* | 3 | -5 | 92* | 91*
O=C(CN(Cc1ccc(F)cc1)C(=O)CCC(=O)Nc1ccccn1)NCc1ccco1 | 0 | i | -1 | -2 | -1 | x | x
FC(F)(F)c1nc2ccccc2n2c(-c3ccc(Cl)cc3)nnc12 | -5 | 0 | 61* | 2 | 0 | 6 | 0
CC(=O)Nc1cc(-c2cccc(C(=O)NCCN(C)C)c2)cn2c(-c3ccc(S(C)(=O)=O)cc3)cnc12 | x | 0 | 61* | 11 | -25 | + | +
CC(Oc1ccc2c3c(c(=O)oc2c1)CCCC3)C(=O)NCc1ccccn1 (centres undefined) | 1 | -1 | 79* | 12 | -3 | 31* | 16*
Cc1c(C)c2ccc(OC(C)C(=O)NCc3ccccn3)cc2oc1=O (centres undefined) | 1 | -1 | 87* | 12 | -4 | 155* | 121*
SMILES | SARS 3CLpro inh | BH1578 lux ind | Mtb FBA inh | GDH-TPI counter-1 | PrPC surface inh | Mtb FBA confirm | GDH-TPI counter-2
CSc1ccc(S(=O)(=O)N(CC(=O)NCc2ccccn2)c2ccc(C)cc2)cc1 | 3 | -1 | 77* | -3 | -2 | 181* | 141*
COc1ccc(C)cc1NC(=O)NNC(=O)C1CCC(C(C)(C)C)CC1 (centres undefined) | 4 | 0 | -2 | -3 | 14 | x | x
Cc1ccccc1-n1c(O)c(C=NC2CCS(=O)(=O)C2)c2ccccc2c1=O (centres undefined) | -1 | 0 | 2 | 13 | -8 | x | x
COCCCNc1nc2ccccc2nc1NS(=O)(=O)c1ccc(OC)cc1 | 1 | -1 | 30* | 25 | -2 | 71* | 65*
Cc1cccc(C)c1NC(=O)COc1ccc2c(C)c(Cc3ccccc3)c(=O)oc2c1 | 6 | -1 | 57* | 16 | -1 | + | 193*
CCCN(CCC)C(=O)C(CCC(=O)O)NC(=O)c1ccccc1 (centres undefined) | -5 | -3 | -1 | -13 | 10 | x | x
N#Cc1c(N)nc2c(c1-c1ccccc1)CCC2 | 3 | -3 | 61* | 11 | -6 | 119* | 91*
CS(=O)(=O)NN1C(=O)c2ccccc2NC12CCCC2 | 1 | 0 | 35* | 7 | 3 | 131* | 107*
CCOc1ccccc1Oc1coc2cc(OC(=O)N(C)C)ccc2c1=O | 1 | i | -1 | 3 | -8 | x | x
COc1ccc2oc(C(=O)OCC(=O)N(Cc3ccccc3)C(C)C)c(C)c2c1 | x | 0 | 17 | 5 | 8 | x | x
CCC(C)n1c(=N)c(C#N)cc2c(=O)n3cccc(C)c3nc21 (centres undefined) | 1 | 0 | 20 | 1 | -8 | x | x
CCN(CC)CCCNC(=O)c1cn(C)c(=O)c2c1c1ccccc1n2C | 4 | -1 | 30* | 5 | 3 | 83* | 71*
COC(=O)N/N=C/c1cc(N=Nc2ccccc2Cl)ccc1O | 0 | -1 | -12 | 10 | 7 | x | x
Cc1cc(O)c(C(C[N+](=O)[O-])c2ccc(Cl)cc2)c(=O)o1 (centres undefined) | 0 | i | 102* | 9 | -3 | -1 | -4
Cc1ccc(S(=O)(=O)N[C@H](C(=O)Oc2ccc3c(C(F)(F)F)cc(=O)oc3c2)c2ccccc2)cc1 | 4 | -1 | 24 | 10 | x | x | x
CCC(=O)Nc1ccc2c(c1)nc1n2CCN(CCOC)C1 | -1 | i | 33* | 3 | 4 | 1 | -1
COc1ccc([N+](=O)[O-])cc1N(CC(=O)NCCC1=CCCCC1)S(C)(=O)=O | 9 | 0 | -1 | -1 | -12 | x | x
COC(=O)[C@]1(C)CCC[C@@]2(C)C3CC[C@@]4(C)C[C@]3(CCC21)CC(=O)N4 (some centres undefined) | x | -2 | 4 | 3 | -4 | x | x
COc1ccc2nc(N/C(N)=N/S(C)(=O)=O)nc(C)c2c1 | 2 | 0 | 53* | -1 | -4 | + | +
Cc1ccc(S(=O)(=O)N(C)C)cc1NC(=O)C1CCCCN1S(=O)(=O)c1ccccc1 (centres undefined) | x | i | 106* | 3 | -1 | 132* | 108*

High-throughput results (PubChem BioAssay)
